Among the data in PubChem BioAssay (NCI) are growth inhibition values, retold here.

About 79,000 compounds went through this panel and 15% of them were active in at least one assay; those are over-represented in the sample as a whole. A number with no mark means an inactive call. Calls of active or inactive are those of the source. Rule as the data show it: active = growth inhibition above about 70%; inactive = the rest.

Test [1] in a line: NCI Yeast Anticancer Drug Screen. Data for the rad50 strain (AID 155).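 Also: 0% = growth of vehicle-only cultures of the same strain.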 Particulars: S. cerevisiae rad50 strain growth inhibition, active compounds read high. The method in brief: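 Relative growth inhibition (compound vs vehicle) was measured in yeast with a defined repair-gene alteration.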
The nature of test [2]: NCI Yeast Anticancer Drug Screen. Data for the mec2-1 strain (AID 157). Particulars: S. cerevisiae mec2-1 strain, active compounds read high. The gist of the method: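 Compounds were applied to mec2-1 yeast cells. Their growth was then compared with that of vehicle-treated cultures to give growth inhibition.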
Test [3] in a line: NCI Yeast Anticancer Drug Screen. Data for the sgs1 mgt1 strain (AID 161).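 Also: 0% = growth of cultures given vehicle only.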 To be noted: S. cerevisiae sgs1 mgt1 strain, active compounds read high. The method in brief:
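Percent growth inhibition was derived by comparing compound-exposed mutant yeast with vehicle-exposed cultures. The strain carries alterations in DNA damage repair.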

Test [4] can be described thus: NCI Yeast Anticancer Drug Screen. Data for the cln2 rad14 strain (AID 165).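 Also: 0% = growth equal to vehicle treated cultures.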 To be noted: S. cerevisiae cln2 rad14 strain, active compounds read high. The method in brief:
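Strain: cln2 rad14 yeast, altered in cell cycle control and DNA damage repair. Read-out: growth inhibition vs vehicle.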

Test [5] in a line: NCI Yeast Anticancer Drug Screen. Data for the bub3 strain (AID 167). Particulars: S. cerevisiae bub3 mutant strain, active compounds read high. The gist of the method:
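Screening used yeast with an engineered genetic alteration affecting cell cycle control. Compound-exposed cultures were compared with vehicle cultures, and reduced growth was taken as inhibition.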

The nature of test [6]: NCI Yeast Anticancer Drug Screen. Data for the mlh1 rad18 strain (AID 175). Particulars: S. cerevisiae mlh1 rad18 strain growth inhibition, active compounds read high. The gist of the method:
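A repair-deficient yeast strain is exposed to test compound, and growth is scored relative to vehicle-treated controls.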

Setting [7] is: at 5.0 µM (retest, dose inferred, filed as 0.5).
The mark [8] stands for this setting: at 50.0 µM (retest, dose inferred, filed as 5.0).

On to `C(CCCCCN1CCCCC1)CCCCN1CCCCC1`, for which the growth inhibition is -14% in test [1] (setting [7]); -9% in test [1] (setting [8]); -2.7% in test [1] (at 50.0 µM); -20% in test [2] (setting [7]); -8% in test [2] (setting [8]); 5.4% in test [2] (at 50.0 µM). The growth inhibition was 3% in test [3] (setting [7]); -14% in test [3] (setting [8]); 7.2% in test [3] (at 50.0 µM); 3% in test [4] (setting [7]); 6% in test [4] (setting [8]); 6.75% in test [4] (at 50.0 µM). For the same compound, the growth inhibition in test [5] (setting [7]) was -11%; in test [5] (setting [8]), -18%; in test [5] (at 50.0 µM), -27.2%; in test [6] (setting [7]) it was -1%; in test [6] (setting [8]), 10%; in test [6] (at 50.0 µM) it was 6.85%.

For the compound `CSc1ccc(/C=C2\CN(C)C/C(=C\c3ccc(SC)cc3)C2=O)cc1`, the growth inhibition was 43% in test [1] (setting [7]); 52% in test [1] (setting [8]); 73.5% (active) in test [1] (at 50.0 µM); -7% in test [2] (setting [7]); 32% in test [2] (setting [8]); 70% (active) in test [2] (at 50.0 µM). Further, the growth inhibition is 36% in test [3] (setting [7]); 61% in test [3] (setting [8]); 91.6% (active) in test [3] (at 50.0 µM); 34% in test [4] (setting [7]); 33% in test [4] (setting [8]); 68.4% in test [4] (at 50.0 µM). For the same compound, the growth inhibition in test [5] (setting [7]) is 25%; in test [5] (setting [8]), 45%; in test [5] (at 50.0 µM), 44%; in test [6] (setting [7]), 29%; in test [6] (setting [8]), 15%; in test [6] (at 50.0 µM), 82.8% (active).

As for `Cc1nc2ccc3c(ccc4nc(C)c(N=Nc5ccc(C(=N)N)cc5)c(O)c43)c2c(O)c1N=Nc1ccc(C(=N)N)cc1`, the growth inhibition is 5% in test [1] (setting [7]); 89% (active) in test [1] (setting [8]); 93.8% (active) in test [1] (at 50.0 µM); 0% in test [2] (setting [7]); 95% (active) in test [2] (setting [8]); 95.6% (active) in test [2] (at 50.0 µM). Further, the growth inhibition was -1% in test [3] (setting [7]); 70% (active) in test [3] (setting [8]); 85.2% (active) in test [3] (at 50.0 µM); -4% in test [4] (setting [7]); 81% (active) in test [4] (setting [8]); 87% (active) in test [4] (at 50.0 µM). Also, the growth inhibition is -6% in test [5] (setting [7]); 58% in test [5] (setting [8]); 93.3% (active) in test [5] (at 50.0 µM); 2% in test [6] (setting [7]); 77% (active) in test [6] (setting [8]); 90.7% (active) in test [6] (at 50.0 µM).

`c1ccc(N=C2SC3=NCCN3C2=Nc2ccccc2)cc1`: the growth inhibition in test [1] (setting [7]) is 43%; in test [1] (setting [8]), 87% (active); in test [1] (at 50.0 µM) it was 50%; in test [2] (setting [7]), 7%; in test [2] (setting [8]), 86% (active); in test [2] (at 50.0 µM) it was 74.5% (active). Besides, the growth inhibition in test [3] (setting [7]) was 17%; in test [3] (setting [8]) it was 86% (active); in test [3] (at 50.0 µM), 72% (active); in test [4] (setting [7]) it was 31%; in test [4] (setting [8]), 66%; in test [4] (at 50.0 µM), 46.6%. Also, the growth inhibition in test [5] (setting [7]) is -11%; in test [5] (setting [8]), 97% (active); in test [5] (at 50.0 µM), 70.2% (active); in test [6] (setting [7]) it was 13%; in test [6] (setting [8]) it was 78% (active); in test [6] (at 50.0 µM), 61.9%.

Turning to `CC(C)(S[S-])S[S-].[Ti].[c-]1[c-][c-][cH-][c-]1.[c-]1[c-][c-][cH-][c-]1`, the growth inhibition is 23% in test [1] (setting [7]); 97% (active) in test [1] (setting [8]); 84.1% (active) in test [1] (at 50.0 µM); -2% in test [2] (setting [7]); 98% (active) in test [2] (setting [8]); 57.9% in test [2] (at 50.0 µM). Also, the growth inhibition in test [3] (setting [7]) was 10%; in test [3] (setting [8]) it was 98% (active); in test [3] (at 50.0 µM) it was 95.2% (active); in test [4] (setting [7]), 11%; in test [4] (setting [8]) it was 97% (active); in test [4] (at 50.0 µM), 21.7%. Moreover, the growth inhibition is 24% in test [5] (setting [7]); 98% (active) in test [5] (setting [8]); 46.4% in test [5] (at 50.0 µM); 31% in test [6] (setting [7]); 98% (active) in test [6] (setting [8]); 87.3% (active) in test [6] (at 50.0 µM).

Consider `CCc1scc(C)[n+]1CC(=O)c1cccc([N+](=O)[O-])c1`, for which the growth inhibition in test [1] (setting [7]) was -1%; in test [1] (setting [8]) it was 15%; in test [1] (at 50.0 µM), -6.25%; in test [2] (setting [7]), -10%; in test [2] (setting [8]), 3%; in test [2] (at 50.0 µM), -2.9%. Also, the growth inhibition in test [3] (setting [7]) is 11%; in test [3] (setting [8]) it was 2%; in test [3] (at 50.0 µM), -4.4%; in test [4] (setting [7]) it was 12%; in test [4] (setting [8]) it was 18%; in test [4] (at 50.0 µM), 17.6%. For the same compound, the growth inhibition was 12% in test [5] (setting [7]); 25% in test [5] (setting [8]); 8.95% in test [5] (at 50.0 µM); 19% in test [6] (setting [7]); 22% in test [6] (setting [8]); -1.95% in test [6] (at 50.0 µM).

For `O=C1NC(=O)c2cccc3cccc1c23`, the growth inhibition in test [1] (setting [7]) was 20%; in test [1] (setting [8]) it was 68%; in test [1] (at 50.0 µM), 88.4% (active); in test [2] (setting [7]), 7%; in test [2] (setting [8]), 25%; in test [2] (at 50.0 µM), 52.6%. Further, the growth inhibition was 4% in test [3] (setting [7]); 37% in test [3] (setting [8]); 80.3% (active) in test [3] (at 50.0 µM); -5% in test [4] (setting [7]); 20% in test [4] (setting [8]); 64.5% in test [4] (at 50.0 µM). Moreover, the growth inhibition in test [5] (setting [7]) was 3%; in test [5] (setting [8]) it was 22%; in test [5] (at 50.0 µM) it was 63.1%; in test [6] (setting [7]), 7%; in test [6] (setting [8]) it was 55%; in test [6] (at 50.0 µM) it was 84.5% (active).

As to `COc1cc(C=O)c(C=O)cc1OC`, the growth inhibition is 8% in test [1] (setting [7]); 74% (active) in test [1] (setting [8]); 69.9% in test [1] (at 50.0 µM); 6% in test [2] (setting [7]); 40% in test [2] (setting [8]); 50.2% in test [2] (at 50.0 µM). The growth inhibition in test [3] (setting [7]) is 3%; in test [3] (setting [8]), 79% (active); in test [3] (at 50.0 µM), 52.5%; in test [4] (setting [7]) it was 9%; in test [4] (setting [8]), 84% (active); in test [4] (at 50.0 µM), 89.2% (active). Moreover, the growth inhibition in test [5] (setting [7]) was 5%; in test [5] (setting [8]) it was 87% (active); in test [5] (at 50.0 µM), 73.5% (active); in test [6] (setting [7]), 16%; in test [6] (setting [8]) it was 87% (active); in test [6] (at 50.0 µM), 74.5% (active).

As to `Cc1ccc(S(=O)(=O)NCCCSCCO)cc1`, the growth inhibition in test [1] (setting [7]) was 6%; in test [1] (setting [8]) it was 45%; in test [1] (at 50.0 µM), 80.2% (active); in test [2] (setting [7]) it was -45%; in test [2] (setting [8]), 91% (active); in test [2] (at 50.0 µM), 84.4% (active). Also, the growth inhibition in test [3] (setting [7]) was -12%; in test [3] (setting [8]), 25%; in test [3] (at 50.0 µM), 70.4% (active); in test [4] (setting [7]), 9%; in test [4] (setting [8]), 57%; in test [4] (at 50.0 µM) it was 74% (active). Besides, the growth inhibition was -11% in test [5] (setting [7]); 63% in test [5] (setting [8]); 74.2% (active) in test [5] (at 50.0 µM); -1% in test [6] (setting [7]); 90% (active) in test [6] (setting [8]); 54.6% in test [6] (at 50.0 µM).
